Sampled rows, rich in hits. Any-hit rate of the full collection: about 9.2%.
HTT aggregate = qHTS Multiplex Assay to Identify Dual Action Probes in a Cell Model of Huntington: Aggregate Formation (GFP); PC12 HttQ103-GFP aggregates, Acumen cytometry, 40 h; actives 1.1% (n = 220,000); Potency, µM (series often up to 46.1 µM), for the others: at the highest dose activity change, negative = inhibition, usual class: inhibitors; AID 1688, 2009; active = well fitted curve in the direction sought with a large enough effect; inconclusive = small, poorly fitted or top-dose-only effect, or another doubt; inactive = no such curve, though single readings can be large; an effect the other way counts as inactive or inconclusive; also: % is scaled to controls: 0 for no effect and ±100 for the full control effect; nearly all actives have a fitted effect of over 60% in size
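Aggregate formation scored by laser-scanning cytometer (488 excitation, 500–530 emission) in lysed PC12 cells expressing Q103-GFP after 100 nM tebufenozide induction; library tested in dose series, with ATPLite reagent added in the multiplex.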
LMNA splice mod = qHTS Assay for Modulators of Lamin A Splicing; HeLa LMNA splicing GFP/RFP minigene ratio, 48 h; Potency, µM (titrated, usually from 46.1 µM), without a hit: top-dose ratio change, negative = inhibition, hits mostly inhibitors; actives 0.01% (n = 200,000); AID 1487, 2009; active = well fitted inhibition curve with a large enough effect in the signal ratio, with a control signal flat, not every such curve was filed as active; inconclusive = small, poorly fitted or top-dose-only effect, or effect the other way, or a change in a side signal; the % refers to the signal ratio; also: % is scaled to controls: 0 for no effect and ±100 for the full control effect
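S3 HeLa cells stably expressing lamin A-EGFP splicing minigene plus DsRed2, 600 cells/well, 48 h compound exposure at 37C. Laser-scanning cytometry; analysed as GFP (500-530 nm)/RFP (575-640 nm) total intensity ratio; 0.5% DMSO vehicle.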
ALDH1A1 inh = qHTS Assay for Inhibitors of Aldehyde Dehydrogenase 1 (ALDH1A1); Aldehyde dehydrogenase 1A1 (Homo sapiens), P00352; Purified ALDH1A1, NADH fluorescence, propionaldehyde substrate; Potency, µM (series often up to 75.3 µM), without a hit: at the highest dose activity, negative = inhibition, usual class: inhibitors; actives 7.3% (n = 220,000);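 also: plate controls were no enzyme wells and a reference inhibitor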
Target sequence (P00352 whole entry, looked up): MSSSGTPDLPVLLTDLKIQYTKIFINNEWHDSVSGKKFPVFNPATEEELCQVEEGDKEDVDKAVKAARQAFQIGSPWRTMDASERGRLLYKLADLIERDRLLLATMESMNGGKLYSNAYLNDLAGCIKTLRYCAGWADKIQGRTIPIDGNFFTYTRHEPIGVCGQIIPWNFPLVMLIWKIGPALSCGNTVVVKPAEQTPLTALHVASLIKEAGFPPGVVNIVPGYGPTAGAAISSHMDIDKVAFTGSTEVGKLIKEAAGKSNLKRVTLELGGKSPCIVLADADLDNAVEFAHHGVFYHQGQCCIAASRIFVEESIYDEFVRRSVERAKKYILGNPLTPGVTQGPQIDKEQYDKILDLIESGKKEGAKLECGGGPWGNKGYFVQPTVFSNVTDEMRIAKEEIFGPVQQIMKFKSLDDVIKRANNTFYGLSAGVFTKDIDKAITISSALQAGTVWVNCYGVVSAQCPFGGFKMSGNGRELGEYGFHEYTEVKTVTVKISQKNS
KDM4E inh = qHTS Assay for Inhibitors of Human Jumonji Domain Containing 2E (JMJD2E). AID 2147, 2009. Potency, µM (doses to about 57.1 µM), inactives show at the highest dose activity change, negative = inhibition, most hits filed as inhibitors. JMJD2E catalytic domain, FDH-coupled NADH fluorescence (FDH is formaldehyde dehydrogenase). actives 1.6% (n = 230,000);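 also: 0% = wells with enzyme and -100% = buffer wells without enzyme; nearly all actives have a fitted effect of over 50% in size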
HPGD block = qHTS Assay for Inhibitors of HPGD (15-Hydroxyprostaglandin Dehydrogenase) | 15-hydroxyprostaglandin dehydrogenase [NAD(+)] (Homo sapiens), P15428 | purified HPGD, NADH fluorescence kinetic, PGE2 substrate | Potency, µM, for the others: at the top dose activity change, negative = inhibition, actives largely listed as inhibitors | actives 4.3% (n = 150,000) | AID 894, 2007; also: % is scaled to controls: 0 for no effect and ±100 for the full control effect
Target sequence (P15428 whole entry, looked up): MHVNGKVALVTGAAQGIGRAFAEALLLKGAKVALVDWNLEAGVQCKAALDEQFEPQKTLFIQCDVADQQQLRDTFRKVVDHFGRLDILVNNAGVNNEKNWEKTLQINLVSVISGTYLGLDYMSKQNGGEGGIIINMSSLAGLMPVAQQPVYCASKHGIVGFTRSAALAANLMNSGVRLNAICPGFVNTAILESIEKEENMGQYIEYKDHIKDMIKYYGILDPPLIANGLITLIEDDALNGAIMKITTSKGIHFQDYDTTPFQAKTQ
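NADH formation kinetics: reaction with 30 uM PGE2 and 1 mM NAD+ (final), 20 nM enzyme, Tris-HCl pH 8 with Tween 20, after 15 min compound preincubation at room temperature. Fluorescence change, last versus first of five reads.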
HTT cytoprotect = qHTS Multiplex Assay to Identify Dual Action Probes in a Cell Model of Huntington: Cytoprotection (ATP); AID 1471, 2008; Potency, µM (titrated, usually from 56.4 µM), without a hit: cytoprotection (ATP increase), most hits filed as activators; actives 0.14% (n = 230,000); PC12 HTT-Q103 induced, cytoprotection, ATP luminescence, 40 h; active = well fitted curve in the direction sought with a large enough effect; inconclusive = small, poorly fitted or top-dose-only effect, or another doubt; inactive = no such curve, though single readings can be large; an effect the other way counts as inactive or inconclusive; also: % of control where 0% means no effect; nearly all actives have a fitted effect of over 45% in size
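Rat PC12, Q103 Htt exon1-GFP fusion, ecdysone promoter; tebufenozide inducer 100 nM final; compound titration; qHTS, 1500 cells/well; ATPlite luminescent read.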
Active calls of the source: *; ? = inconclusive; / = not tested or not shown; [ ] = another dose, or the depositor's remark. Unless noted, calls follow the shape of the dose curve; as a rule, active = well fitted inhibition curve with a large enough effect (not every such curve was filed as active); inconclusive = small, poorly fitted or top-dose-only effect, or another doubt; inactive = no such curve, though single readings can be large or run the other way. Potency is read from the fitted curve at half-maximal effect.

SMILES	HTT aggregate	LMNA splice mod	ALDH1A1 inh	KDM4E inh	HPGD block	HTT cytoprotect
CCNc1nc(NC(C)C)nc(N(C#N)Cc2ccccc2)n1	9%	1%	1.8µM*	4%	-11%	2%[10 µM]
Cc1cccc2sc(NC(=O)CN(C)S(=O)(=O)c3ccc(Br)s3)nc12	?	?	-8%	4%	-17%	-3%
CCCc1ccc(Oc2c(-c3ccc(O)c(C)c3O)n[nH]c2C)cc1	?	?	1%	0%	-9%	-31%
CCOc1ccccc1Nc1nnc(-c2cc3cc(OC)ccc3oc2=O)s1	/	17%[46 µM]	/	/	/	/
COC(=O)C1C(=O)C2=C(CC1C)NC(C)=C(C(=O)OC(C)C)C2c1ccc(C)o1 (stereo not given)	8%	-8%	-13%	-6%	-6%	1%
C=C1C(CCl)(CCl)C2(Cl)C(Cl)C(Cl)C1(Cl)C2(Cl)Cl (stereo not given)	-16%	/	14µM*	/	-19%	-34%
COCC(=O)N1CCC2(CCCN(Cc3nccs3)C2)CC1	/	/	15%	/	0%	-3%
O=C(Nc1ccc(Cl)cc1)OCc1cc(-c2ccccc2Cl)on1	-2%	-6%	4µM*	1%	-4%	-13%
Cc1ccccc1Oc1ccc(-c2nc(N)nc(N)n2)cc1	12%	?	?	-2%	25µM*	-7%
Cc1ccc(-n2c(N)c(C(=O)NCc3ccco3)sc2=S)cc1	-3%	-7%	?	-22%	?	-15%
CCCCOc1cccc(C(=O)N(Cc2ccc(Br)o2)C2CCS(=O)(=O)C2)c1 (stereo not given)	/	17%[46 µM]	/	/	/	/
COc1ccccc1NS(=O)(=O)c1cc(NC(=O)c2ccncc2)ccc1N1CCOCC1	-2%	-8%	?	?	-24%	-13%[10 µM]
COc1ccccc1/C=C/C=N/n1c(-c2ccncc2)n[nH]c1=S	-1%	?	4%	-6%	14µM*	23%[0.074 µM]
O=C(C1=C[C@H](c2ccc(C(F)(F)F)cc2)C[C@H](OCc2ccc(CO)cc2)O1)N1CCCCCCC1	4%[9.22 µM]	/	?	-20%	/	2%[10 µM]
Cc1ccc(S(=O)(=O)Cn2nnnc2C(C(C)C)N2CCSCC2)cc1 (stereo not given)	-14%	10%	-4%	-5%	-12%	8%
COc1ccc(CCC(=O)Nc2cccc(Cl)c2)cc1	-8%	-2%	-11%	5%	-9%	/
CN(CC(=O)NCc1ccccc1)S(=O)(=O)c1cnc[nH]1	0.63µM*	-3%	13%	4%	-12%	/
Cc1cc(C#N)c(C)n1-c1cc(S(=O)(=O)N2CCOCC2)ccc1N1CCCC1	5%	19%	4.5µM*	0%	7.9µM*	-23%
CC1CN(c2ccccc2)NC1=O (stereo not given)	9%[9.22 µM]	/	2%	-2%	/	-6%[10 µM]
C=C(C)CSC1=C(C#N)C(c2ccsc2)CC(=O)N1 (stereo not given)	-11%	-2%	16µM*	?	-19%	3%
CN(c1ccc(C(=O)NCC2CCCO2)cc1)S(=O)(=O)c1ccccc1 (stereo not given)	-14%	0%	15%	5%	14µM*	-5%
CCc1ccc(NC(=O)Cn2cnc3c(=O)n(C)c(=O)n(C)c32)cc1	-17%	/	1%	-12%	/	-60%
C=CCN1CCc2cc(O)c(O)cc2[C@H](c2ccccc2)C1	/	/	-5%	25µM*	-15%	7%
COC(=O)C/C=C\[C@@H](C)[C@@H](/C=N\O[C@@H](C)CN1CCCCc2nc(C)c(C)cc21)OC	/	/	5%[13.5 µM]	/	/	2%[10 µM]
O=C(O)c1cc(S(=O)(=O)Nc2cccc(Cl)c2)ccc1O	/	/	?	/	-18%	/
SMILES	HTT aggregate	LMNA splice mod	ALDH1A1 inh	KDM4E inh	HPGD block	HTT cytoprotect
Cc1ccc2[nH]c(=O)c(CN(CC3CCCO3)C(=S)NCc3ccco3)cc2c1 (stereo not given)	?	-6%	?	-11%	-8%	14%[10 µM]
CC(=O)c1cccc(NC(=S)NC(=O)c2ccc(Cl)cc2)c1	-12%	?	25µM*	-3%	-21%	-14%[10 µM]
CC(C)=CCC/C(C)=C/C=C/C(C)=C/C=C/C(C)=C/C=C/C=C(C)/C=C/C=C(C)/C=C/C=C(\C)CCC=C(C)C	19%	?	/	/	/	?
Cc1ccc(CN(C)C(=O)c2ccccc2Oc2ccccc2)o1	11%	12%	10µM*	-4%	22µM*	-25%[10 µM]
CCCn1c2ccccc2c2cnn(CC(=O)NCCc3ccc(OCC)c(OCC)c3)c(=O)c21	/	-7%[46 µM]	/	/	/	/
COc1ccc(NS(=O)(=O)c2cc(C)ccc2NC(=O)c2cc(C)oc2C)cc1	?	?	7.9µM*	-4%	-18%	-71%[10 µM]
O=C(NNc1ccccc1[N+](=O)[O-])NC1CCCCC1	7%	-16%[9.22 µM]	25µM*	-25%	/	-8%
COc1ccc(C(=O)CCNc2ccc(F)cc2)cc1	3%[9.22 µM]	/	/	3%	/	2%[10 µM]
CCCN1C(=O)/C(=C\c2ccncc2)SC1=Nc1ccccc1	-6%	?	-3%	-1%	32µM*	8%[10 µM]
CC1(OC(=O)c2ccc(Cl)nc2)C(=O)C=C2C=C3CCCN3C=C2C1=O (stereo not given)	-28%[9.22 µM]	3%[9.22 µM]	4%[13.5 µM]	5.6µM*	-7%	-21%[10 µM]
O=c1[nH]c(=O)c2nc(Br)n(C3OC(CO)C(O)C3O)c2[nH]1 (stereo not given)	/	-5%	9%	-6%	-7%	/
CC(=O)N1CCC2(CC1)C(C#N)=C(N)Oc1n[nH]c(CSc3ccc(C)cc3)c12	8%[9.22 µM]	-7%	10µM*	-11%	-2%	-1%[0.074 µM]
Cc1ccc2[nH]c(=O)c(CN(CC3CCCO3)C(=S)Nc3ccccc3)cc2c1 (stereo not given)	-15%	-15%	14µM*	?	-20%	-9%[10 µM]
COC(=O)c1sccc1NC(=S)N1CC(C)CC(C)C1 (stereo not given)	9%	5%	7.9µM*	-2%	?	7%
O=C1C=C(NNC(=O)c2ccncc2)CC(c2ccccc2)C1 (stereo not given)	9%	3%[46 µM]	8.9µM*	?	/	-1%
CC(=O)N1CCCc2cc(S(=O)(=O)N3CCC(C(=O)Nc4cccc(Cl)c4C)CC3)ccc21	/	-10%[46 µM]	/	/	/	/
Cc1noc(C)c1-c1nccc(Nc2ccc(F)cc2)n1	/	?	-12%	/	/	-41%
Cc1cc2c(nc1C)CCCN2C[C@@H](C)O/N=C1/[C@H]2CCn3c(=O)n(-c4ccccc4)c(=O)n3[C@H]2[C@H](O)[C@@H]2O[C@H]12	19%	1%	?	?	?	/
O=C(NNS(=O)(=O)c1ccccc1)C1CCN(S(=O)(=O)c2ccccc2)CC1	6%	5%	?	3%	-5%	-14%
CCOC(=O)CNC(=O)CSc1nc(-c2cccc(C)c2)ns1	4%	9%[46 µM]	20µM*	-3%	/	-67%
